Data as given in PubChem BioAssay (EPA / NIEHS).
The source made the active and inactive calls. The calls were made as follows: active = hit-call score of the fitted dose curve at least 0.9, where 1 is the maximum; inactive = score below 0.9.

Tests used:
Details in all cases: mRNA level, 48 h; actives raise or lower the signal
[1] = read-out: growth arrest and DNA damage 45 (GADD45A), GADD45A (gene 1647); test: LTEA_HepaRG_GADD45A: Life Technologies and Expression Analysis (LTEA) Assay for growth arrest and DNA damage 45 (GADD45A) using HepaRG (AID 2283458)
Procedure, shortened: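 Differentiated HepaRG cells were exposed in duplicate for 48 h in serum-free induction medium to 8-point half-log concentrations up to 100 uM in 0.5% DMSO. GADD45A mRNA was measured by TaqMan qRT-PCR, normalized to ACTB, GAPDH and POLR2A, with bidirectional fitting versus DMSO.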

[2] = read-out: Forkhead box O3 (FOXO3), FOXO3 (gene 2309); test: LTEA_HepaRG_FOXO3: Life Technologies and Expression Analysis (LTEA) Assay for Forkhead box O3 (FOXO3) using HepaRG (AID 2283459)
Procedure, shortened: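 HepaRG, 48 h post-dose; 8 conc., half-log from 100 uM, 0.5% DMSO, duplicates; serum-free induction medium. Readout: FOXO3 mRNA, TaqMan qRT-PCR, housekeeping-normalized. Bidirectional curve fit vs DMSO baseline.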

[3] = read-out: ABC Transporter (ABCB1), ABCB1 (gene 5243); test: LTEA_HepaRG_ABCB1: Life Technologies and Expression Analysis (LTEA) Assay for ABC Transporter (ABCB1) using HepaRG (AID 2283460)
Procedure, shortened: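 Expression of ABCB1 was quantified by qRT-PCR against three housekeeping genes after human HepaRG cultures received test chemicals for 48 hours. Concentrations spanned eight half-log steps topping at 100 uM in 0.5% DMSO; gain or loss of signal was fitted relative to vehicle.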

[4] = read-out: growth arrest and DNA damage 45 (GADD45B), GADD45B (gene 4616); test: LTEA_HepaRG_GADD45B: Life Technologies and Expression Analysis (LTEA) Assay for growth arrest and DNA damage 45 (GADD45B) using HepaRG (AID 2283461)
Procedure, shortened: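 Transcript level quantified by Fluidigm TaqMan qRT-PCR with three housekeeping genes for normalization, analyzed for up- or down-regulation against 0.5% DMSO. HepaRG cultures dosed 48 h at eight half-log concentrations up to 100 uM, duplicates.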

[5] = read-out: ABC Transporter (ABCC3), ABCC3 (gene 8714); test: LTEA_HepaRG_ABCC3: Life Technologies and Expression Analysis (LTEA) Assay for ABC Transporter (ABCC3) using HepaRG (AID 2283462)
Procedure, shortened: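 Transcript level by TaqMan qRT-PCR, normalised to three housekeeping genes, fitted in both directions relative to vehicle. Chemicals tested in duplicate at eight half-log concentrations up to 100 uM for 48 h on HepaRG cells (0.5% DMSO).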

[6] = read-out: ABC Transporter (ABCB11), ABCB11 (gene 8647); test: LTEA_HepaRG_ABCB11: Life Technologies and Expression Analysis (LTEA) Assay for ABC Transporter (ABCB11) using HepaRG (AID 2283463)
Procedure, shortened: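 ABCB11 transcript levels are read by Fluidigm TaqMan qRT-PCR after 48 h chemical treatment of human HepaRG cells. Concentrations span 100 uM downward in half-log steps with 0.5% DMSO; gain or loss is fitted against DMSO controls.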

[7] = read-out: ABC Transporter (ABCC2), ABCC2 (gene 1244); test: LTEA_HepaRG_ABCC2: Life Technologies and Expression Analysis (LTEA) Assay for ABC Transporter (ABCC2) using HepaRG (AID 2283464)
Procedure, shortened: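 Endpoint is ABCC2 transcript level from qRT-PCR, normalized to three housekeeping genes and fitted bidirectionally relative to DMSO. Human HepaRG cells received test chemical for 48 h at up to 100 uM (8 points, half-log steps, 0.5% DMSO), duplicate wells.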

[8] = read-out: Broad substrate specificity ATP-binding cassette transporter ABCG2 (Homo sapiens) (UniProt Q9UNQ0); test: LTEA_HepaRG_ABCG2: Life Technologies and Expression Analysis (LTEA) Assay for ABC Transporter (ABCG2) using HepaRG (AID 2283465)
Procedure, shortened: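 Read-out is ABCG2 mRNA induction or loss quantified by qRT-PCR after 48 h chemical treatment of human HepaRG cells, normalized to three housekeeping genes. Concentrations reached 100 uM top in half-log steps; fitting was bidirectional against 0.5% DMSO.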

[9] = read-out: ATP-citrate lyase (ACLY), ACLY (gene 47); test: LTEA_HepaRG_ACLY: Life Technologies and Expression Analysis (LTEA) Assay for ATP-citrate lyase (ACLY) using HepaRG (AID 2283466)
Procedure, shortened: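 HepaRG, 48 h exposure, 8-pt half-log dilutions (top 100 uM), 0.5% DMSO. Readout: ACLY mRNA, TaqMan qRT-PCR, housekeeping-normalized (ACTB/GAPDH/POLR2A). Bidirectional curve fit vs DMSO.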

[10] = read-out: Peroxisomal acyl-coenzyme A oxidase 1 (ACOX1) gene, ACOX1 (gene 51); test: LTEA_HepaRG_ACOX1: Life Technologies and Expression Analysis (LTEA) Assay for Peroxisomal acyl-coenzyme A oxidase 1 (ACOX1) gene using HepaRG (AID 2283467)
Procedure, shortened: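 Measured by qRT-PCR against three housekeeping genes: ACOX1 transcript change in human HepaRG cells after 48 h dosing. Concentrations ran up to 100 uM in half-log steps. Curves were fitted bidirectionally relative to 0.5% DMSO.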

[11] = read-out: Alkaline Phosphatase, Placental (ALPP) gene, ALPP (gene 250); test: LTEA_HepaRG_ALPP: Life Technologies and Expression Analysis (LTEA) Assay for Alkaline Phosphatase, Placental (ALPP) gene using HepaRG (AID 2283468)
Procedure, shortened: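 ALPP transcript level, measured by qRT-PCR and normalized to three housekeeping genes (ACTB, GAPDH, POLR2A), after 48 h dosing of differentiated HepaRG in serum-free induction medium. Top concentration 100 uM with half-log dilutions (8 points, 0.5% DMSO, duplicates); bidirectional fitting relative to DMSO.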

[12] = read-out: Bcl-2 (BAD) gene, BAD (gene 572); test: LTEA_HepaRG_BAD: Life Technologies and Expression Analysis (LTEA) Assay for Bcl-2 (BAD) gene using HepaRG (AID 2283469)
Procedure, shortened: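 BAD transcript change, measured by qRT-PCR against three housekeeping genes and fitted in both directions relative to 0.5% DMSO, after 48 h chemical treatment of human HepaRG liver cells at concentrations up to 100 uM.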

[13] = read-out: Bcl-2 (BAX) gene, BAX (gene 581); test: LTEA_HepaRG_BAX: Life Technologies and Expression Analysis (LTEA) Assay for Bcl-2 (BAX) gene using HepaRG (AID 2283470)
Procedure, shortened: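 Differentiated human HepaRG cells, plated 48 h then switched to serum-free induction medium, were exposed 48 h to 8 half-log concentrations up to 100 uM in 0.5% DMSO; BAX mRNA measured by qRT-PCR, normalized to ACTB, GAPDH, POLR2A.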

[14] = read-out: adenosine kinase (ADK) gene, ADK (gene 132); test: LTEA_HepaRG_ADK: Life Technologies and Expression Analysis (LTEA) Assay for adenosine kinase (ADK) gene using HepaRG (AID 2283471)
Procedure, shortened: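 ADK expression quantified by qRT-PCR, normalised to three housekeeping genes, after 48 h exposure of HepaRG cells to eight concentrations (top 100 uM, half-log steps, duplicate, 0.5% DMSO). Up- or down-regulation fitted relative to vehicle.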

[15] = read-out: Alpha-fetoprotein (AFP) gene, AFP (gene 174); test: LTEA_HepaRG_AFP: Life Technologies and Expression Analysis (LTEA) Assay for Alpha-fetoprotein (AFP) gene using HepaRG (AID 2283472)
Procedure, shortened: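 Human HepaRG cells plated 48 h, then switched to serum-free induction medium and exposed in duplicate for 48 h to 8-point half-log series from 100 uM in 0.5% DMSO. AFP mRNA by qRT-PCR, normalized to ACTB, GAPDH, POLR2A; bidirectional fit versus DMSO.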

BCL2L11 (gene 10018) = test: LTEA_HepaRG_BCL2L11: Life Technologies and Expression Analysis (LTEA) Assay for Bcl-2 (BCL2L11) gene using HepaRG (AID 2283473)
Procedure, shortened: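 BCL2L11 transcript levels are measured by Fluidigm qRT-PCR, normalized to three housekeeping genes. HepaRG cultures were plated 48 h, then treated 48 h with test chemical (top 100 uM, half-log, 0.5% DMSO vehicle); curves were fitted bidirectionally against DMSO.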

[16] = read-out: Apoptosis regulator Bcl-2 (Homo sapiens) (UniProt P10415); test: LTEA_HepaRG_BCL2: Life Technologies and Expression Analysis (LTEA) Assay for Bcl-2 gene using HepaRG (AID 2283475)
Procedure, shortened: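 Differentiated HepaRG cells in serum-free induction medium were exposed for 48 h to eight half-log concentrations up to 100 uM in 0.5% DMSO, in duplicate. BCL2 mRNA was quantified by TaqMan qRT-PCR normalised to ACTB, GAPDH and POLR2A, with bidirectional fitting versus DMSO.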

[17] = read-out: Bcl-2 (BID) gene, BID (gene 637); test: LTEA_HepaRG_BID: Life Technologies and Expression Analysis (LTEA) Assay for Bcl-2 (BID) gene using HepaRG (AID 2283476)
Procedure, shortened: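 Differentiated HepaRG cells in serum-free induction medium were exposed in duplicate for 48 h to eight half-log concentrations up to 100 uM in 0.5% DMSO. BID mRNA was quantified by qRT-PCR, normalized to ACTB, GAPDH and POLR2A.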

Caspase-3 (Homo sapiens) = Caspase-3 (Homo sapiens) (UniProt P42574); test: LTEA_HepaRG_CASP3: Life Technologies and Expression Analysis (LTEA) Assay for cysteine-aspartic acid protease (CASP3) using HepaRG (AID 2283477)
Procedure, shortened: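 Expression of CASP3 was quantified by TaqMan qRT-PCR against three housekeeping genes (ACTB, GAPDH, POLR2A), bidirectionally versus 0.5% DMSO. HepaRG cultures received compounds in duplicate, top 100 uM with half-log steps, for 48 h in serum-free induction medium.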

[18] = read-out: Apolipoprotein A-V (APOA5) gene, APOA5 (gene 116519); test: LTEA_HepaRG_APOA5: Life Technologies and Expression Analysis (LTEA) Assay for Apolipoprotein A-V (APOA5) gene using HepaRG (AID 2283474)
Procedure, shortened: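 APOA5 transcript levels were quantified by qRT-PCR, normalized to three housekeeping genes, after 48 h chemical treatment of HepaRG cells (8 points, 100 uM maximum, half-log steps, 0.5% DMSO). Curves fitted in both directions against vehicle.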

Measured: AC50

Chain of Broad substrate specificity ATP-binding cassette transporter ABCG2 (Homo sapiens) (Q9UNQ0 whole entry, looked up): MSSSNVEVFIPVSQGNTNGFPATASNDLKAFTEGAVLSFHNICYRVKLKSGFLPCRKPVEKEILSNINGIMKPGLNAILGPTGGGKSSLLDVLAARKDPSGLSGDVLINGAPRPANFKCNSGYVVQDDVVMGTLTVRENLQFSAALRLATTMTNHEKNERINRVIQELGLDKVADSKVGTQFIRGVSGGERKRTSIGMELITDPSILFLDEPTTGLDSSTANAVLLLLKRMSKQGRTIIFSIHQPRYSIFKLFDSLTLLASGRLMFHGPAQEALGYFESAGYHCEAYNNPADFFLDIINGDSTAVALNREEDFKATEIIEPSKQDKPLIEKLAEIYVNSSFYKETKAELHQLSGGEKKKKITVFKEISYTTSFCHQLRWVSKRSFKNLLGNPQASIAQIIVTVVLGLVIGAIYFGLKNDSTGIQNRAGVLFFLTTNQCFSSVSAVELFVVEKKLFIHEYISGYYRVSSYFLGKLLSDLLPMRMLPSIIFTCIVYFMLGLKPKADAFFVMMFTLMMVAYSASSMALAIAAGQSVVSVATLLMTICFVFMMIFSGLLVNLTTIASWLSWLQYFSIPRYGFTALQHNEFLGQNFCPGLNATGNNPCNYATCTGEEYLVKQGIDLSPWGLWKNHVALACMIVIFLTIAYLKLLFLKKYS
Chain of Caspase-3 (Homo sapiens) (P42574 whole entry, looked up): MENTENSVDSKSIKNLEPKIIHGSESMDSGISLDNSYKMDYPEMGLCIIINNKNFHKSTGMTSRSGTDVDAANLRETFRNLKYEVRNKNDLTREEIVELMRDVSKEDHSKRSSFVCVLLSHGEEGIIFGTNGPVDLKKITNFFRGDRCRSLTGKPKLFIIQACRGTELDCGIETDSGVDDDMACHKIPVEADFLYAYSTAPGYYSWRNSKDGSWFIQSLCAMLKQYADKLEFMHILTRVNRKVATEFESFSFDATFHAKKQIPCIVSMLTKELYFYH
Chain of Apoptosis regulator Bcl-2 (Homo sapiens) (P10415 whole entry, looked up): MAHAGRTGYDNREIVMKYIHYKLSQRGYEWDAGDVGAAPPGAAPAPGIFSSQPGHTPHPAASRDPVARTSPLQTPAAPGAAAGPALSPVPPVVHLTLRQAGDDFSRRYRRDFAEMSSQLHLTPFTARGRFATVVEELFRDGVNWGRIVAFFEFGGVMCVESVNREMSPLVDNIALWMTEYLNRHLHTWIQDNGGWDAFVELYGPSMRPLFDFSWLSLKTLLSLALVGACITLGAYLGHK

O=C(N[C@@H](c1ccccc1)[C@@H]1CCCCN1)c1cccc(C(F)(F)F)c1Cl
active: [2] 73.4 µM | [3] 89.9 µM | [4] 50 µM | [5] 12.9 µM | [6] 24.1 µM | [7] 78.1 µM | [9] 11.4 µM | [10] 74.2 µM | [11] 10.8 µM | [14] 78.2 µM | [15] 25.5 µM | BCL2L11 (gene 10018) 85.7 µM | Caspase-3 (Homo sapiens) 50 µM
inactive: [1] | [8] | [12] | [13] | [16] | [17]

OCC(CO)n1cnc(-c2ccc(F)cc2)c1-c1ccnc(Oc2ccccc2)n1
active: [3] 20 µM | [7] 24.7 µM | [8] 16 µM | [15] 28.4 µM
inactive: [1] | [2] | [4] | [5] | [6] | [9] | [10] | [11] | [12] | [13] | [14] | BCL2L11 (gene 10018) | [18] | [17] | Caspase-3 (Homo sapiens)

CC(=O)CC(c1ccccc1)c1c(O)c2ccccc2oc1=O (stereo not drawn)
active: [9] 50 µM
inactive: [1] | [2] | [3] | [4] | [5] | [6] | [7] | [8] | [10] | [11] | [12] | [13] | [14] | [15] | BCL2L11 (gene 10018) | [18] | [16] | [17] | Caspase-3 (Homo sapiens)
